Screens from PubChem BioAssay.
MCL1 BIM primary = inhibitors of MCL1 binding to BIM-BH3, primary screen, biochemical, fluorescence polarization | GST-MCL1 / FITC-Bim-BH3 fluorescence polarization | inhibition, % at 10.9 µM | 320,000 compounds, 0.68% hits;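 active = inhibition above the mean inhibition of all tested compounds plus 3 SD, set per campaign, cut at about 40% in these data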;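 note: higher means more loss of mP so more displacement of Bim peptide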
eIF4E-4G inh = eIF4E–eIF4G protein interaction inhibitors, primary screen, biochemical, uHTS, TR-FRET, eIF4GI fragment; Eukaryotic translation initiation factor 4E (Mus musculus) + Eukaryotic translation …; TR-FRET eIF4E-eIF4GI(517-606) binding, 2 h; inhibition, % at 21.7 µM; 220,000 compounds, 0.37% hits; AID 782, 2007;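 active = inhibition above about 30%, limit read from the data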
14-3-3 Bad inh = inhibitors of 14-3-3 zeta/Bad binding, primary screen, biochemical, TR-FRET, bovine 14-3-3 zeta | 14-3-3 protein zeta/delta (Bos taurus), P63103 | TR-FRET 14-3-3zeta/Dy647-pBad peptide displacement, 1 h | inhibition, % at 21.7 µM | 220,000 compounds, 0.71% hits;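 active = inhibition above about 70%, limit read from the data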
Mcl1-Bid inh = Mcl-1/Bid binding inhibitors, primary screen, biochemical, TR-FRET, 1536-well; AID 1021, 2008; 220,000 compounds, 0.97% hits; inhibition, % at 21.7 µM; TR-FRET Mcl-1/Bid-Dy647 peptide binding;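 active = compounds that cut the binding signal by more than half at the single screening dose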;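 note: His-tagged Mcl-1 with europium anti-His antibody binding Bid BH3 peptide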
Mcl1 Noxa PPI = Mcl-1/Noxa binding inhibitors, primary screen, biochemical, TR-FRET, 1536-well | Induced myeloid leukemia cell differentiation protein Mcl-1 (Homo sapiens), Q07820 | TR-FRET Mcl-1/Noxa peptide binding, 2 h | inhibition, % at 21.7 µM | 220,000 compounds, 1.5% hits;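 active = compounds that cut the protein-peptide binding signal by more than 50% relative to plate controls in a single-dose test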;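 note: His-tagged Mcl-1 with rhodamine Noxa BH3 peptide and terbium anti-His antibody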
Bim-Mcl-1 = inhibitors of Bim peptide binding to Mcl-1, primary screen, biochemical, bead-based flow cytometry, multiplex; Induced myeloid leukemia cell differentiation protein Mcl-1 (Homo sapiens), Q07820; Bim peptide-Mcl-1 binding; inhibition, % at 10 µM; 190,000 compounds, 0.1% hits; in the data active = inhibition above about 40%
Hits are given with their value; i = inactive; nt = no result shown; [ ] = remark or other dose. Compounds with a hit are over-represented: about 2.6% of the library has one in this group of screens.

SMILES | MCL1 BIM primary | eIF4E-4G inh | 14-3-3 Bad inh | Mcl1-Bid inh | Mcl1 Noxa PPI | Bim-Mcl-1
Cc1cc(C)c(C#N)c(N2CCN(Cc3ccccc3)CC2)n1 | i | i | i | i | i | i
CN(CC(=O)Nc1cccnc1)S(=O)(=O)c1ccccc1 | i | i | i | 63.5 | i | i
O=C(NCc1cccnc1)Nc1ccc(F)cc1F | i | i | 87.4 | i | i | i
Cc1ccc(Cn2c(=N)c(C(=O)NCc3ccco3)cc3c(=O)n4ccccc4nc32)cc1 | i | i | i | i | 79.7 | i
COc1ccc(N2CC(C(=O)N(CC(C)C)c3c(N)n(Cc4ccccc4)c(=O)[nH]c3=O)CC2=O)c(OC)c1 (configuration not stated) | i | nt | nt | nt | nt | nt
Cc1ccccc1CN1CCN(S(=O)(=O)c2ccc(F)cc2)CC1 | i | i | i | 60 | i | i
CCN1CCCc2cc(CN(CCN3CCOCC3)C(=S)Nc3cccc(OC)c3)ccc21 | i | i | i | i | 60.3 | i
O=C(O)c1cc(-c2ccccc2)n(-c2ccc(Cl)cc2Cl)n1 | i | nt | nt | nt | nt | nt
CC(=O)c1ccc(OC(=O)COc2ccccc2)cc1 | i | nt | nt | nt | nt | nt
CCOC(=O)C1CCCN(Cc2c(F)cccc2Cl)C1 (configuration not stated) | i | i | i | i | i | i
CCCCCC(=O)NC(NC(=S)NC1CCS(=O)(=O)C1)C(Cl)(Cl)Cl (configuration not stated) | i | 40 | i | i | i | i
c1ccc2c(c1)nnn2-c1ncnc2sc3c(c12)CCCC3 | i | i | i | 80 | i | i
CC1=Nc2ccc(C)cc2/C1=C/c1c(N)n2c(S(=O)(=O)C(C)C)nsc2nc1=O | nt | i | i | i | 81 | i
Cc1[nH]n(-c2cccc3ccccc23)c(=O)c1/C=N/c1sc2c(c1C#N)CCC2 | i | i | i | i | i | i
C=CCOC(=O)/C=C/C(=O)NC(N)=O | i | i | i | 75 | i | nt
CC1(C)Cc2c(C#N)c(N3CCN(C(=O)c4ccccc4Cl)CC3)nc(-c3ccco3)c2CS1 | 43.0 | i | i | i | i | i
O=C(O)CCC(CNS(=O)(=O)c1ccccc1)C(F)(F)F (configuration not stated) | i | i | i | i | 69.7 | i
COc1ccc(CN2CCN(S(=O)(=O)c3ccc(NC(C)=O)cc3)CC2)cc1OC | i | i | i | i | i | i
FC(F)(F)c1cccc(CN2CCCCCC2)c1 | i | i | i | 52 | i | i
NC(=O)c1ccsc1NC(=O)COC(=O)/C=C/c1ccc([N+](=O)[O-])cc1 | i | i | i | i | 79.5 | nt
COc1ccc(CCNC(=O)c2ccc(Cl)cc2Cl)cc1OC | i | i | i | 82.5 | i | i
COc1cc(C2C(C#N)=C(N)OC3=C2C(=O)CCC3)c([N+](=O)[O-])cc1OC (configuration not stated) | 194 | i | i | i | 97 | i
CCOC(=O)c1c(CN2CCOCC2)oc2ccc(OC)cc12 | i | i | 79 | i | i | i
O=C(COc1ccc(-c2nnco2)cc1)NC1CCCc2ccccc21 (configuration not stated) | i | i | i | 60 | i | i
Cc1ccc(C(=O)OCC(=O)Nc2ccccc2)cc1NC(=O)c1ccco1 | i | i | i | i | i | i
SMILES | MCL1 BIM primary | eIF4E-4G inh | 14-3-3 Bad inh | Mcl1-Bid inh | Mcl1 Noxa PPI | Bim-Mcl-1
O=C(CNCC1CCCO1)Nc1ccc(N2CCCCCC2)cc1 (configuration not stated) | i | nt | nt | i | i | i
Cc1ccc(S(=O)(=O)/N=C(\CCl)N2CCOCC2)cc1 | i | i | i | 67.1 | i | i
Cc1cc(NC(=O)c2noc3c2CCc2ccccc2-3)n(-c2ccccc2)n1 | i | 76.5[fluorescence artefact?] | i | i | i | i
S=c1[nH]nc(-c2cccc(Cl)c2)n1CCN1CCCCC1 | i | i | i | 95.5 | i | i
CC(C)n1cc(CN2CCC(C(=O)Nc3ccc(Oc4ccccc4F)cc3)CC2)cn1 | i | nt | nt | nt | nt | nt
Oc1ccc(N2CCN(c3ncnc4sc5c(c34)CCC5)CC2)cc1 | i | i | i | i | 74 | i
Cc1cccc(N=C2NC(=O)/C(=C/c3cccn3C)S2)c1C | i | i | i | i | i | nt
N#Cc1cccc(C(c2nnnn2Cc2ccccc2)N2CCCC2)c1 (configuration not stated) | i | i | i | i | i | i
COc1ccc(S(=O)(=O)N2CCOCC2)cc1NC(=O)Cc1ccc2c(c1)OCCO2 | i | nt | nt | nt | nt | nt
COC(=O)C(Cc1csc2ccc(Cl)cc12)NC(=O)c1ccc(Cl)cc1 (configuration not stated) | i | i | i | 81.7 | i | nt
Cc1cccn2c(=O)c3cc(C(=O)NCc4ccco4)c(=N)n(CCOCCO)c3nc12 | 43.2 | i | i | i | i | i
CCCN(CCC)C(C(=O)Nc1cccc(OC)c1)c1ccccc1 (configuration not stated) | i | i | i | 95 | i | i
COc1ccc(C(=S)N2CCCCCC2)cc1 | i | i | i | i | i | 41.0
S=c1[nH]nc(-c2cc(-c3ccccc3)n[nH]2)n1/N=C/C(Br)=C/c1ccccc1 | i | i | i | i | 75.8 | nt
c1ccc(-c2nnc(OCCN3CCOCC3)c3ccccc23)cc1 | i | i | i | i | i | 79
Cc1ccc(NC(=O)c2noc3c2CCc2ccccc2-3)cc1 | i | i | i | i | i | i
CCOC(=O)c1ccccc1NC(=O)c1ccc2nccnc2c1 | i | i | i | i | 51.0 | i
C#CCNC(=O)C1=C[C@@H](c2ccc(C(F)(F)F)cc2)[C@H](CCCO)[C@@H](OCC)O1 | i | i | i | i | i | i
CCN(CC)C(=O)C1CCCN(c2ccc([N+](=O)[O-])cc2[N+](=O)[O-])C1 (configuration not stated) | i | i | i | i | i | i
O=C(Cn1cc([N+](=O)[O-])nc1[N+](=O)[O-])N1CCN(c2ccccc2)CC1 | i | i | i | i | i | i
O=C(Nc1ccccc1Cl)C1CCCN(S(=O)(=O)c2ccc(F)cc2)C1 (configuration not stated) | i | i | 77.4 | i | i | i
O=C(O)c1cc(-c2ccccc2)n(-c2ccccc2C(=O)O)n1 | i | 42 | i | i | i | i
Cc1ccccc1OCCN1CCCC1 | i | nt | nt | nt | nt | nt
